{
  "source": "PubChem BioAssay AID1578",
  "about": "(Sanford-Burnham Center for Chemical Genomics, 2009)",
  "note": "Screen size: about 290,000 compounds; about 3,000 (1%) were called active. No stated cut-off is given here; in the data, active means inhibition mostly above about 36% (no sharp cut-off); inactive means mostly below about 34%. The full list was thinned out, with actives kept by preference.",
  "data": [
    {"assay": "inhibition of NOD1-driven NF-kB reporter – cell-based, luminescence, uHTS, primary screen (AID 1578);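 further: HEK-293T reporter cells stimulated with the NOD1 agonist gamma-tri-DAP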", "conditions": "NOD1-driven NF-kB luciferase reporter cells, at 4 µM, stronger effect = higher value", "values": [
      {"smiles": "O=c1cc(NS(=O)(=O)c2ccccc2)nc(SCc2ccccc2Cl)[nH]1", "inhibition": "-0.5% (inactive)"},
      {"smiles": "Cc1cc(C)c(C#N)c(SCC(=O)N2CCCCC2)n1", "inhibition": "-5.5% (inactive)"},
      {"smiles": "Cc1cccc(OCc2nnc(SCc3nc4ccccc4c(=O)[nH]3)o2)c1", "inhibition": "-16.2% (inactive)"},
      {"smiles": "Cc1ccc(C2=Nn3c(COc4ccc(Cl)cc4)nnc3SC2CC(=O)O)cc1", "note": "(stereo not drawn)", "inhibition": "3.6% (inactive)"},
      {"smiles": "Cc1cc(C)cc(OCC(=O)Nc2ccc(CN3CCCCC3)cc2)c1", "inhibition": "-37.6% (inactive)"},
      {"smiles": "CC1CSc2ccccc2NC1=S", "note": "(stereo not drawn)", "inhibition": "-19.1% (inactive)"},
      {"smiles": "Cc1cccc(N/C(=N/S(=O)(=O)c2ccccc2)c2ccccc2)n1", "inhibition": "-38% (inactive)"},
      {"smiles": "CC(C)N(c1ccccc1)c1ccc(NC(=S)NCCN(C)C)cc1", "inhibition": "-23.3% (inactive)"},
      {"smiles": "CCOc1cc2[nH]c(=O)n(CCC(=O)NCCc3ccccc3)c(=O)c2cc1OCC", "inhibition": "-0.5% (inactive)"},
      {"smiles": "Cc1ccc(Nc2ccccc2N)cc1", "inhibition": "59.7% (active)"},
      {"smiles": "COc1cnn(-c2ccc(C)cc2)c(=O)c1Cl", "inhibition": "-22.7% (inactive)"},
      {"smiles": "Cc1ccc(-c2cc(C(F)F)n3ncc(C(=O)N4CCCCC4c4cccnc4)c3n2)cc1", "note": "(stereo not drawn)", "inhibition": "2.1% (inactive)"},
      {"smiles": "COCCCn1c(SCc2ccccc2)nc2cc(OC)c(OC)cc2c1=N", "inhibition": "5.9% (inactive)"},
      {"smiles": "O=c1cc(N2CCN(c3ccc(F)cc3)CC2)[nH]c(=O)n1Cc1ccc(F)cc1", "inhibition": "-13% (inactive)"},
      {"smiles": "O=C(CC(C(=O)O)c1ccc(Cl)cc1)c1ccccc1", "note": "(stereo not drawn)", "inhibition": "-13% (inactive)"},
      {"smiles": "COC(=O)c1c(-c2ccccc2)csc1NC1=NS(=O)(=O)c2ccccc21", "inhibition": "82.4% (active)"},
      {"smiles": "Cc1ccc2[nH]c(C)c(/C=C/c3cc[n+](C)cc3)c2c1", "inhibition": "5.6% (inactive)"},
      {"smiles": "CCCCCCCCCC[N+](C)(C)CC/C=C1/c2ccccc2Sc2ccc(Cl)cc21", "inhibition": "-0.8% (inactive)"},
      {"smiles": "COc1cc(/C=C(\\C#N)C(=O)NC2CCCCC2C)ccc1OS(=O)(=O)c1ccc(C)cc1", "note": "(stereo not drawn)", "inhibition": "75.9% (active)"},
      {"smiles": "Cc1cc(C)c(C(CC(=O)c2cccs2)C(C#N)C#N)c(C)c1", "note": "(stereo not drawn)", "inhibition": "26.3% (inactive)"},
      {"smiles": "COc1ccc(NC(=O)Nc2cccc3ccccc23)cc1S(N)(=O)=O", "inhibition": "25.8% (inactive)"},
      {"smiles": "C=CCn1c(Oc2cccc(C)c2)nc2c1c(=O)n(C)c(=O)n2C", "inhibition": "-2.9% (inactive)"},
      {"smiles": "CCNC(=S)N/N=C1\\C(=O)c2cccc3cccc1c23", "inhibition": "47.8% (inactive)"},
      {"smiles": "OCCN(CCO)CC(O)CN1c2ccccc2Sc2ccccc21", "note": "(stereo not drawn)", "inhibition": "2.7% (inactive)"},
      {"smiles": "Clc1cccc(CN2CCc3c([nH]c4ccccc34)C2)c1", "inhibition": "73.3% (active)"},
      {"smiles": "CC1CN(Cc2ccccc2)c2ccccc2NC1=S", "note": "(stereo not drawn)", "inhibition": "108% (active)"},
      {"smiles": "COc1ccc(C(=O)C2CCCN(Cc3ccc4nonc4c3)C2)cc1OC", "note": "(stereo not drawn)", "inhibition": "-4.5% (inactive)"},
      {"smiles": "O=C(/C=C/c1ccco1)c1ccccc1O", "inhibition": "-22.5% (inactive)"},
      {"smiles": "N#Cc1c(N2CCCC(O)C2)nc(N)c2c(N)nc3c(c12)CC(=O)N3C12CC3CC(CC(C3)C1)C2", "note": "(stereo not drawn)", "inhibition": "72% (active)"},
      {"smiles": "Cc1ccc(CS(=O)(=O)CCC(=O)NCCCN2CCCC2)cc1", "inhibition": "-5.9% (inactive)"},
      {"smiles": "Cc1c(C(=O)O)[nH]c2c1C(=O)CC(c1ccccc1)C2", "note": "(stereo not drawn)", "inhibition": "-0.4% (inactive)"},
      {"smiles": "CN(C)/C=C/C(=O)c1cnc(-c2ccccc2Cl)s1", "inhibition": "-20.8% (inactive)"},
      {"smiles": "C#CCOC(=O)c1cc(Cl)c(=O)n(Cc2ccc(Cl)cc2Cl)c1", "inhibition": "12.3% (inactive)"},
      {"smiles": "CCN1CCN(C(=S)c2ccc(O)cc2)CC1", "inhibition": "-31% (inactive)"},
      {"smiles": "COc1ccc(N2CCN(C(=O)c3oc4ccccc4c3NC(=O)Cc3cccc(OC)c3)CC2)cc1", "inhibition": "-28.1% (inactive)"},
      {"smiles": "Cc1oc(-c2ccc3c(c2)OCCO3)cc1C(=O)O", "inhibition": "89.2% (active)"},
      {"smiles": "Fc1ccc(Nc2nc(-c3ccncc3)nc3ccccc23)cc1", "inhibition": "1.1% (inactive)"},
      {"smiles": "Cc1ccc(C(=O)CCC(=O)Nc2ccc(Cl)c(S(=O)(=O)Nc3cccc(Cl)c3)c2)cc1", "inhibition": "19.9% (inactive)"},
      {"smiles": "Cc1ccc(S(=O)(=O)NCc2ccc(C(=O)N3CCN(c4ccccc4)CC3)cc2)cc1", "inhibition": "15.5% (inactive)"},
      {"smiles": "c1ccc(-c2noc(-c3ccncc3)n2)nc1", "inhibition": "-30.8% (inactive)"},
      {"smiles": "COC(=O)C1CCN(C(=O)C2CCC(=O)N(CCc3cccc(F)c3)C2)CC1", "note": "(stereo not drawn)", "inhibition": "-26.6% (inactive)"},
      {"smiles": "Cc1[nH]n(-c2ccccc2)c(=O)c1C=Nc1cccc2cccnc12", "inhibition": "45.4% (inactive)"},
      {"smiles": "CC(C)NC(=O)CC(=O)N/N=C\\c1ccccc1C(=O)O", "inhibition": "-33.7% (inactive)"},
      {"smiles": "CC(=O)/C(C#N)=C1\\NC(=O)C(Cc2cc(Cl)ccc2Cl)S1", "note": "(stereo not drawn)", "inhibition": "55% (active)"},
      {"smiles": "Cc1nn(Cc2cccc(C(=O)Nn3cc([N+](=O)[O-])cn3)c2)c(C)c1[N+](=O)[O-]", "inhibition": "0.9% (inactive)"},
      {"smiles": "COc1ccc(CC(=O)NC(C)c2nnc(SCCOc3ccc(OC)cc3)n2C)cc1", "note": "(stereo not drawn)", "inhibition": "-0.8% (inactive)"},
      {"smiles": "CC(=O)c1c(O)ccc2c(-c3ccccc3)cc(=O)oc12", "inhibition": "13.4% (inactive)"},
      {"smiles": "COc1ccccc1CNc1ncnc2cc(OC)c(OC)cc12", "inhibition": "-12.1% (inactive)"},
      {"smiles": "COc1ccc(CNC(=O)CC(C)CC2=NS(=O)(=O)c3ccccc3N2)cc1", "note": "(stereo not drawn)", "inhibition": "-5.1% (inactive)"},
      {"smiles": "Oc1[nH]c(N=C2N=c3ccccc3=N2)c2ccccc12", "inhibition": "42.6% (active)"},
      {"smiles": "CCOC(=O)NC(C(Cl)(Cl)Cl)S(=O)(=O)c1ccccc1", "note": "(stereo not drawn)", "inhibition": "5% (inactive)"},
      {"smiles": "CN1CCN(C(c2ccc(C(F)(F)F)cc2)c2ccc3cccnc3c2O)CC1", "note": "(stereo not drawn)", "inhibition": "23.8% (inactive)"},
      {"smiles": "Cc1cc(C)n(C(=O)/C(C#N)=C/N(C)C)n1", "inhibition": "-47.6% (inactive)"},
      {"smiles": "O=c1c2c(nc3cc(-c4ccccc4)[nH]n13)CCC2", "inhibition": "-31.8% (inactive)"},
      {"smiles": "CCCCCCS(=O)Cc1ccccc1", "note": "(stereo not drawn)", "inhibition": "-9.9% (inactive)"},
      {"smiles": "CN(C)c1ccc(/C=N/Nc2nncc3ccccc23)cc1", "inhibition": "15% (inactive)"},
      {"smiles": "Clc1ccc(-c2nc(-c3ccccn3)no2)cc1Cl", "inhibition": "-69.5% (inactive)"},
      {"smiles": "CC(CC(=O)N(C)C1CCCCC1)S(=O)(=O)c1ccc2c(c1)NC(=O)CO2", "note": "(stereo not drawn)", "inhibition": "-10.5% (inactive)"}
    ]}
  ]
}
